From PubChem BioAssay
Rows were chosen to be rich in hits. Some 1.3% of all compounds tested hit in one or more screens of this group.
E coli Lon inh: E. coli protease La inhibition | purified E. coli Lon protease, fluorescence polarization | 360,000 compounds, 0.42% hits | AID 602123 | inhibition, % at 7.94 µM; in the data active means inhibition above about 13%, passing the limit was not always enough;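 further: 0% = enzyme with probe and DMSO and 100% = no enzyme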
EBV gp42 block: EBV gp42 inhibition. inhibition, % (tested at 21.74 µM). 220,000 compounds, 0.42% hits. Fluorescence polarization binding assay, mP read-out. Q1HVG2; in the data active means inhibition above about 50%
Target sequence (Q1HVG2 whole entry, looked up): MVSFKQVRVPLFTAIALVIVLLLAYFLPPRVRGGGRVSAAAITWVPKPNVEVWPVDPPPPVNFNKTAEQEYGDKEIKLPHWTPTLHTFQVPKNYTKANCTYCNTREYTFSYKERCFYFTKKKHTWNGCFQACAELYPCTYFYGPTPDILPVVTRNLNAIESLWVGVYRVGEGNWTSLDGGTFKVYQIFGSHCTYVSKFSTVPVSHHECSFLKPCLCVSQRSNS
Bcl-xL primary: inhibitors of human Bcl-xL; GST-Bcl-xL / FITC-Bim BH3 peptide fluorescence polarization; inhibition, % at 10.9 µM; 320,000 compounds, 0.7% hits; Q07817;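 active means inhibition above the mean of all tested compounds plus 3 SD, cutoff set per campaign, cut at about 30% in these data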;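 further: 0% = DMSO wells and 100% = unlabeled Bim-BH3 peptide competitor; inhibitors lower millipolarization by displacing the labeled peptide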
Target sequence (Q07817 whole entry, looked up): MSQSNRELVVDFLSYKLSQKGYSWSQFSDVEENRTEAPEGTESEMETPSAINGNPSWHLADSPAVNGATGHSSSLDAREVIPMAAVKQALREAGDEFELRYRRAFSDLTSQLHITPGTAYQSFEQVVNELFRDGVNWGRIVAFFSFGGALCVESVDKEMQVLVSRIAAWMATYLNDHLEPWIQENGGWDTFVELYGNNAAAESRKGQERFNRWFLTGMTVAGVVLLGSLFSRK
GLD-1 TGE inh: GLD-1-TGE RNA interaction inhibition (C. elegans) | Q17339 | purified GLD-1 + fluorescein TGE RNA, fluorescence polarization | inhibition, % at 5.96 µM | 320,000 compounds, 0.44% hits;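 active means percent inhibition above a per-plate cutoff, the plate mean of test compounds plus 3 SD, cut at about 30% in these data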;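 further: 0% = DMSO wells with GLD-1 and probe and 100% = wells lacking GLD-1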
MEX-5 binding: C. elegans MEX-5 TCR-2 RNA binding activity; Q9XUB2; MEX-5/FITC-TCR2 RNA binding, fluorescence polarization; stronger effect = lower value; activity score (negative = inhibition of binding), % at 10 µM; 300,000 compounds, 0.38% hits;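 active means inhibition past about -25% in most replicates, and total fluorescence under double the plate's negative control median, limit read from the data; inconclusive means replicates evenly split on the limit, or fluorescence at least double controls; inactive means too little inhibition in most replicates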;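 further: 0% = DMSO and -100% = 5 µM competing unlabeled TCR2 RNA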
Starred values were filed as active, the others as inactive; ? = inconclusive; . = no result shown; + = active, no number.

SMILES	E coli Lon inh	EBV gp42 block	Bcl-xL primary	GLD-1 TGE inh	MEX-5 binding
COc1ccc(S(=O)(=O)N2CCCC(N(C)CCc3ccccc3)C2)cc1OC (stereo unspecified)	0.8	.	3.8	-0.2	0.2
CC1C(=O)NN=C1C(=O)N/N=C/c1ccco1 (stereo unspecified)	-1.8	-1.5	2.0	9.1	-26.0*
Cc1csc(=O)n1CC(=O)OC(C)C(=O)Nc1ccc(N(C)C)cc1 (stereo unspecified)	-1.4	.	.	.	.
Cc1[nH]c(=O)[nH]c(=O)c1CSCC(=O)OCC(=O)Nc1ccccn1	6.3	51.2*	9.2	12.7	-11.5
O=C(/C(=C(\[O-])c1ccccc1)[n+]1ccc2ccccc2c1)c1ccccc1	-58.9	73.6*	2.7	-9.6	-10.7
Cc1ccccc1NC(=O)NC(N)=O	2.1	-1.2	2.7	2.3	1.2
C/C(=N/OCO/N=C(\C)c1ccc(F)cc1F)c1ccc(F)cc1F	0.0	4.5	1.3	0.9	0.3
COc1cccc2c1C(=O)c1c(O)c3c(c(O)c1C2=O)C[C@@](O)(C(=O)CO)C[C@@H]3O[C@H]1C[C@H](N)[C@@H](O)[C@H](C)O1	+	.	+	+	?
N#Cc1cc(-c2ccccc2)nn1-c1ccccc1	-1.0	-32.0	45.1*	-2.1	-9.4
CN(C)/C=C/C(=O)c1ccc2noc(-c3cccc(F)c3)c2c1	-3.0	.	5.8	-7.8	1.4
O=C(N/N=C/c1sc(N2CCOCC2)nc1-c1ccccc1)c1ccccc1F	.	-2.1	1.6	4.1	-1.2
CNC(=S)N/N=C1\C(=O)c2cccc3cccc1c23	6.7	18.8	12.0	-3.5	-2.1
Nn1c(SCC(=O)NC(=O)NCc2ccco2)nnc1-c1ccc(OC(F)F)cc1	-13.0	62.3*	-12.4	-2.7	0.0
O=C(CSc1nnc(Cc2cc(=O)[nH]c(=O)[nH]2)n1-c1ccc(F)cc1)NC1CCCC1	16.2*	20.2	16.5	16.4	-11.1
CC(C)CC(=O)NC(c1cccs1)c1ccc2cccnc2c1O (stereo unspecified)	4.5	6.5	7.5	3.5	-1.6
O=C(NC1CCN(S(=O)(=O)c2ccccc2C(F)(F)F)CC1)c1ccco1	3.9	.	4.5	-3.3	4.0
CC(C)c1cc(C(=O)N2CCCC(C(=O)c3ccc4ccccc4c3)C2)on1 (stereo unspecified)	0.6	-9.5	4.3	4.6	0.1
COc1cc(/C=C2\SC(=O)N(c3cccc(Cl)c3)C2=O)cc([N+](=O)[O-])c1O	-0.5	86.6*	.	.	.
CCc1nc2ccc(C(=O)N3CCN(C(C)=O)CC3)cn2c1N(C)C(=O)c1cccc(OC)c1	-5.1	.	.	.	.
O=c1nc2s/c(=C\c3ccc(-c4ccccc4[N+](=O)[O-])o3)c(=O)n2nc1-c1ccccc1	-3.2	175.7*	.	.	-9.1
CCN(CC(=O)Nc1c(C(=O)OC)[nH]c2ccc(Cl)cc12)c1ccc2c(c1)OCO2	8.3	10.9	49.2*	0.5	0.1
COCCNc1nnc(SCC(=O)NNC(=O)c2ccc([N+](=O)[O-])cc2)s1	0.1	.	-1.1	5.3	-18.8
COc1ccc(N=NC2=C(O)CC(C)(C)CC2=O)cc1	-12.6	-40.2	-6.0	-8.6	7.8
O=c1[nH]n2c(=O)c3c([nH]c2c1N=Nc1cccc(Cl)c1)CCC3	-18.6	52.4*	27.5	17.1	-4.3
O=C(NCc1ccc(F)cc1)c1cccc2c1C(=O)c1ccc(N3CCC(Cc4ccccc4)CC3)cc1S2(=O)=O	-24.7	.	.	167.6*	.
SMILES	E coli Lon inh	EBV gp42 block	Bcl-xL primary	GLD-1 TGE inh	MEX-5 binding
Cc1ccc(NC(=O)CSCc2cc(=O)n3ccsc3n2)cc1	-7.3	.	4.3	-3.2	0.3
NC(=O)NC(=O)c1nccnc1C(=O)O	-1.9	-17.9	0.8	-1.7	0.7
COc1cccc(C(=O)N(c2ccc(OC)cc2OC)C2C=CS(=O)(=O)C2)c1 (stereo unspecified)	10.3	0.9	60.9*	28.1	0.1
COc1ccc(NC(=O)COc2ccccc2Cc2ccccc2)cc1S(=O)(=O)N1CCOCC1	-7.7	.	.	.	.
CCOC(=O)c1cc2c(=O)n3cccc(C)c3nc2n(Cc2ccco2)c1=NC(=O)c1cccnc1	5.0	20.6	.	.	.
CC1C(=O)Nc2ccc(S(=O)(=O)N3CCCCCC3)cc21 (stereo unspecified)	-1.1	.	2.5	0.7	.
O=C(CSc1ccsc1[N+](=O)[O-])Nc1cc(F)ccc1F	-9.3	91.5*	.	.	-2.1
O=C(Cn1sc2ccccc2c1=O)Nc1ccccc1	15.7	.	.	.	.
O=C1SC(SCc2ccccc2Cl)=N/C1=C\c1ccc(C(=O)O)cc1	-1.1	-2.4	7.5	-2.3	-40.7*
N#CC1=C(N)C(C#N)(C#N)C(c2cccnc2)C2CCCC=C12 (stereo unspecified)	.	49.1	84.2*	59.7*	-26.3*
O=S(=O)(Cc1ccc(Cl)cc1)N1CCCC1	6.2	-22.8	5.7	9.4	1.6
CC1C(=O)NN=C1C(=O)N/N=C\c1ccc(O)cc1O (stereo unspecified)	-14.1	2.0	5.4	-0.8	-62.2*
CC1=C(C#N)c2nc(N)c(C#N)c(C)c2/C1=C\c1ccc(OCC(=O)O)c(Cl)c1	0.5	10.9	36.5*	19.8	-15.7
Cn1c(N)c(C(=O)CSc2nc(C3CC3)n(-c3ccccc3)n2)c(=O)n(C)c1=O	-5.1	.	-3.1	-0.2	.
Cc1ccc(S(=O)(=O)NCc2ccncc2)cc1	-5.0	-7.5	1.8	8.1	-0.5
COc1ccc(C2=CC3=C(Br)C(=O)C(C)(OC(=O)c4cccs4)C(=O)C3=CO2)cc1 (stereo unspecified)	-26.4	.	20.1	12.9	-33.6*
CC(=O)[C@]1(O)Cc2c(O)c3c(c(O)c2[C@@H](O[C@H]2C[C@H](N)[C@H](O)[C@H](C)O2)C1)C(=O)c1ccccc1C3=O	.	.	+	+	?
CC(=O)c1ccc(NC(=O)CSc2ccsc2[N+](=O)[O-])cc1	-12.3	51.1*	.	.	-4.4
O=C(CCl)NCCN1C(=O)S/C(=C\c2cccnc2)C1=O	6.0	-26.0	1.8	-3.6	-59.7*
COc1nc(NCCC2=CCCCC2)nc(OC)n1	-9.2	137.8*	2.3	10.1	0.2
CCn1c(CSc2nc3ccccc3[nH]2)nc2cc(C(=O)O)ccc21	5.7	19.0	26.8	14.1	.
COc1ccc(C(=O)NC(C)CCc2ccccc2)cc1[N+](=O)[O-] (stereo unspecified)	3.5	.	0.1	-2.0	0.5
O=C(Nc1nc2ccccc2s1)C1c2ccccc2Oc2ccccc21	-12.9	-15.9	1.7	0.2	0.8
O=C(/C=C/c1ccc(O)c(O)c1)OC1C(O)CC(OC(=O)/C=C/c2ccc(O)c(O)c2)(C(=O)O)CC1O (stereo unspecified)	-5.7	0.4	11.2	4.9	-32.3*
COc1ccc(C(=O)C(C)[n+]2ccc(C)c3ccccc32)cc1[N+](=O)[O-] (stereo unspecified)	-44.1	.	34.2*	-44.1	2.3
Nc1ccc(S(=O)(=O)NNC(=O)C(=O)NNc2ccccn2)cc1	6.9	-1.8	-2.3	5.0	-30.3*
